These results are taken from PubChem BioAssay (EPA / NIEHS).

Calls of active or inactive are those of the source. Rule for the calls: active = hit-call score of the fitted dose curve at least 0.9, where 1 is the maximum; inactive = score below 0.9.

Read-out in this assay: ABC Transporter (ABCB11), ABCB11 (gene 8647)
As to the kind of experiment: LTEA_HepaRG_ABCB11: Life Technologies and Expression Analysis (LTEA) Assay for ABC Transporter (ABCB11) using HepaRG (AID 2283463). To be noted: mRNA level, 48 h; actives raise or lower the signal. How it is done: LTEA_HepaRG is a cell based, multiplexed-readout assay that uses HepaRG, a human liver cell line, with measurements taken at 48 hours after chemical dosing on a 96-well plate.LTEA_HepaRG_ABCB11 is one of 102 assay component(s) measured in the LTEA HepaRG cell culture assay. It is a marker of Steatosis/NR mediated transport.Data from the assay component LTEA_HepaRG_ABCB11 was analyzed into 1 endpoint. This assay endpoint, LTEA_HepaRG_ABCB11, was analyzed with bidirectional fitting relative to DMSO as the negative control and baseline of activity. Using a type of inducible reporter, measures of mRNA induction for gain or loss-of-signal activity can be used to understand regulation of transcription factor activity. To generalize the intended target to other relatable targets, this assay endpoint is annotated to the transporter intended target family, where the subfamily is ABC transporter.
A total of 1060 chemcials from the ToxCast library were tested in eight-point concentration-response experiments. Cell culture and cytotoxicity assays were conducted at Thermo Fisher Scientific's Custom Services facility (Madison, WI). A single lot of human HepaRG cells (Thermo Fisher Scientific, Frederick, MD) was used for the cell culture experiments. 96-well format collagen type I coated plates of human HepaRG cells were prepared using established methods. Briefly, cryopreserved HepaRG cells were thawed, plated at a density of approximately 100,000 cells/well in HepaRG Thaw, Plate, and General Purpose media (HPRG770, Thermo Fisher Scientific), and incubated for 48 hours. 0.5% DMSO was selected as vehicle control to balance the requisite need of DMSO in HepaRG cultures to maintain differentiation (for example, baseline metabolism, proportions of hepatocytes vs. cholangiocytes), while enabling further hepatic receptor pathway activation (for example, PXR and CAR) in response to chemical exposure. 48 hours after plating, the culture medium was replaced with HepaRG Serum-Free Incudtion Media. Cells were exposed to each test chemical in duplicate and maintained in CO2 incubators for another 48 hours. Chemical plates were thawed to room temperature and 200x concentrations of treatment groups were prepared. 8-point conentration-reponse curves were made with the highest exposure at 100 uM, followed by half-log dilutions, all in 0.5% DMSO. Each test plate contained variouse controls, induction positive controls (1mM phenobarbital), cytotoxicity positive controls ([…] aflatoxin B1), vehicle controls (0.5% DMSO), and total lysis controls (0.5% DMSO). Cell morphology images were taken using an Essen IncuCyte FLR automated microscope, with six 96-well plates imaged in about 24 minutes. Images were captured and exported and JPEG files. Spent culture media was transfered to black-well plates for the LDH assay, and remaining media was sorted at -80 C for later use. Cells were treated with RLT buffer and frozen until shipped for gene expression analysis. Total RNA was isolated from the cell suspension in 75 uL of Buffer RLT (Qiagen, Germantown, MD 20874) by Quintiles/Expression Analysis (Durham, NC) using a custom isolation procedure. Total RNA from each plate well was transferred to a preamplification plate. Fluidigm's 96.96 Dynamic ArrayTM (Fluidigm, Amsterdam, the Netherlands) technology was used for gene expression analyses by quantitative reverse transcription polymerase chain reaction (qRT-PCR, performed by Quintiles/Expression Analysis, Durham, NC)89. Standard TaqManTM Assays (Applied Biosystems/ThermoFisher Scientific, Foster City, CA) were used to assess the expression of 93 genes selected based on their selectivity and sensitivity to important hepatic receptors known to be modulated by environmental chemicals; importance in human hepatocyte functionality; and hepatotoxicity. […]
With `O=[N+]([O-])C(CO)(CO)CO`, the call was inactive.

With `CC1(C)CC(N=C=O)CC(C)(CN=C=O)C1` (stereo not given), the AC50 is 50 µM (active).

For the compound `Cc1ccc(N(C)C)cc1`, the compound was called inactive.

For the compound `Cc1cc(=O)[nH]c(=S)[nH]1`, the outcome was inactive.

In the case of `CCOC(=O)C(C)(C)Oc1ccc(Cl)cc1`, the outcome was inactive.

In the case of `Oc1ccc2c(c1)OC[C@@H](N1CCC(O)(c3ccc(F)cc3)CC1)[C@H]2O`, the outcome was inactive.

For `CCc1c(C(=O)NN2CCCCC2)nn(-c2ccc(Cl)cc2Cl)c1-c1ccc(Br)cc1`, the half-maximal activity concentration (AC50) was 39 µM (active).

As for `Cc1nc(C)nc(N2C[C@@H](C)N(c3ccnc([C@@H](C)O)n3)[C@@H](C)C2)n1`, the call was inactive.

As for `CCCCCCCCCCCC(=O)OC`, the compound was classed as inactive.

Consider `Cc1ccc(C)c(O)c1C`, for which the compound was classed as inactive.

In the case of `CC1=C(/C=C/C(C)=C/C=C/C(C)=C/CO)C(C)(C)CCC1`, the compound was called inactive.

In the case of `CC(=O)OCCOCCOCCOC(C)=O`, the result was inactive.

Turning to `CC(=O)Oc1ccccc1C(=O)O`, the call was inactive.

As to `C[Si]1(C)O[Si](C)(C)O[Si](C)(C)O[Si](C)(C)O1`, the compound was classed as inactive.

`NCCO`: the outcome was inactive.

For the compound `CC(C)(C)c1cc(O)c(C(C)(C)C)cc1O`, the AC50 was 72.7 µM (active).

For `CN[C@H]1CC[C@@H](c2ccc(Cl)c(Cl)c2)c2ccc(S(N)(=O)=O)cc21`, the concentration at half-maximal activity (AC50) was 15.8 µM (active).

For the compound `O=C(O)CCCCC(=O)O`, the call was inactive.

Regarding `Cc1ccccc1Cl`, the result was inactive.

`CCOC(=O)CCC(=O)OCC`: the result was inactive.

For the compound `COc1cc(C=O)ccc1O`, the outcome was inactive.

For the compound `NCC1(Cc2noc(=O)[nH]2)CCCCC1`, the outcome was inactive.

Regarding `CCCCc1ccc2c(n1)[C@@H](c1ccc(OC)cc1C[C@H](C)C(=O)O)[C@H](C(=O)O)[C@H]2c1ccc2c(c1)OCO2`, the call was inactive.

On to `CCCCN(CCCC)CCCC`, for which the compound was classed as inactive.

For `CCCCCCCCCCC`, the call was inactive.

For `C=CCOC(=O)c1ccccc1C(=O)OCC=C`, the compound was classed as inactive.

For `CNC(=O)[C@H]1O[C@@H](n2cnc3c(NCc4cc(Cl)ccc4OCc4cc(C)no4)ncnc32)[C@H](O)[C@@H]1N`, the call was inactive.

Regarding `Cc1oc(-c2ccccc2)nc1CCOc1cccc2c1ccn2CCC(=O)O`, the half-maximal activity concentration (AC50) was 93.7 µM (active).

Take `CCCCCC(=O)O`: the result was inactive.

Regarding `OC[C@@H](O)[C@@H](O)[C@H](O)[C@H](O)CO`, the call was inactive.

On to `Nc1ccc(S(=O)(=O)c2ccc(N)cc2)cc1`, for which the outcome was inactive.

For `O=C(N[C@@H](Cc1ccccc1)[C@@H](O)C(=O)N1C[C@@H](O)[C@@H](O)C1)c1cc2cc(Cl)ccc2[nH]1`, the call was inactive.

As for `CCCCC(CC)COC(=O)CC(C(=O)OCC(CC)CCCC)S(=O)(=O)O` (stereo not given), the compound was classed as inactive.

On to `Cc1c(C(=O)O)c(O)cc2c1C(=O)c1c(O)c([C@@H]3O[C@H](CO)[C@@H](O)[C@H](O)[C@H]3O)c(O)c(O)c1C2=O`, for which the compound was classed as inactive.

Regarding `Cc1cc(NC(=O)C(=O)O)cc(C)c1Oc1ccc(O)c2c1CCC2`, the AC50 is 0.00778 µM (active).

Consider `CCCCCCCC=O`, for which the call was inactive.

Take `COc1ccc(S(=O)(=O)N2C(=O)[C@@](c3ccccc3OC)(N3C[C@H](O)C[C@H]3C(=O)N(C)C)c3cc(Cl)ccc32)c(OC)c1`: the concentration at half-maximal activity (AC50) is 14.9 µM (active).

As to `CC(=O)OC/C=C(\C)CCC=C(C)C`, the compound was called inactive.

For the compound `COCCOC[C@H](CC1(C(=O)NC2CCC(C(=O)O)CC2)CCCC1)C(=O)Oc1ccc2c(c1)CCC2` (stereo not given in full), the outcome was inactive.

Regarding `CCCCCCCCCCCCCCCCCC(=O)O`, the compound was classed as inactive.

As usually defined, the AC50 is the concentration at which the activity in the assay is half-maximal.
